The values that follow come from the supplement of paper PMC10849652.

The full data set covers some 8,800 targets. This sample favours those with a hit. About 0.5% of all pairs of compound and target were hits. Values without a mark were called inactive.

Experiment in all cases: log2 fold change, soluble protein after heating vs DMSO (PISA); higher = thermal stabilisation; K562 lysate, 10 uM; active = over 0.2 and 3.5 SD of the protein, either way, in both replicates (recomputed)
Compound in one assay: CN1CC[C@H](c2c(O)cc(O)c3c(=O)cc(-c4ccccc4Cl)oc23)[C@H](O)C1 [alvocidib]
The essentials:
(§1)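 Dounce homogenisation of K562 pellets in PBS pH 7.4 with 1 mM MgCl2 produced a crude extract, used at 1 mg/mL protein. Exposure to 10 μM compound lasted 30 min, and aliquots were then heated for 3 min across 48°C-58°C, pooled and brought to 0.5% NP-40 at 4°C. The supernatant after 21,000xg for 90 min was quantified by TMTpro 16plex LC-MS/MS with channel sums equalised. Duplicate values are given as log-two fold change in thermal stability relative to solvent controls.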

Compound in assay [1]: CNC(=O)C1=CC=CC=C1NC2=NC(=NC=C2Cl)NC3=C(C=C(C=C3)N4CCOCC4)OC
The procedure, abridged:
as §1

Compound in a further assay: CNC(=O)c1ccc(Nc2ncc(C(F)(F)F)c(NCc3nccnc3N(C)S(C)(=O)=O)n2)cc1 [defactinib]
The procedure, abridged: as §1

Compound in assay [2]: CNc1nc(-c2ccc3c(N)n[nH]c3c2)cc(N2C[C@@H](C(=O)NC3CCCCC3)CC[C@H]2C)n1
The procedure, abridged:
as §1

Compound in another assay: COC(=O)N[C@@H](C)CNc1nccc(-c2cn(C(C)C)nc2-c2cc(Cl)cc(NS(C)(=O)=O)c2F)n1 [encorafenib]
The essentials:
as §1

Compound in assay [3]: COC(=O)[C@H](CCSC)NC(=O)C1=C(C=C(C=C1)NC[C@H](CS)N)C2=CC=CC=C2
The procedure, abridged:
as §1

Compound in another assay: COc1cc(Nc2ncc3c(n2)-c2ccc(Cl)cc2C(c2c(F)cccc2OC)=NC3)ccc1C(=O)O [alisertib]
The essentials: as §1

Compound in assay [4]: COc1cc2nc(-c3cc(F)ccc3O)nc(N[C@@H]3CNC[C@H]3C(C)(C)O)c2cc1OC
The essentials: as §1

Compound in a further assay: COc1cc2ncnc(Nc3ccc(F)c(Cl)c3)c2cc1OCCCN1CCOCC1 [gefitinib]
The essentials:
as §1

Compound in the next assay: CN1CCc2c(c3ccccc3n2Cc2ccc(C(=O)NO)cc2)C1 [Tubastatin A]
The essentials: as §1

Sequence of UniProt Q9Y4B4 (Q9Y4B4 whole entry, looked up): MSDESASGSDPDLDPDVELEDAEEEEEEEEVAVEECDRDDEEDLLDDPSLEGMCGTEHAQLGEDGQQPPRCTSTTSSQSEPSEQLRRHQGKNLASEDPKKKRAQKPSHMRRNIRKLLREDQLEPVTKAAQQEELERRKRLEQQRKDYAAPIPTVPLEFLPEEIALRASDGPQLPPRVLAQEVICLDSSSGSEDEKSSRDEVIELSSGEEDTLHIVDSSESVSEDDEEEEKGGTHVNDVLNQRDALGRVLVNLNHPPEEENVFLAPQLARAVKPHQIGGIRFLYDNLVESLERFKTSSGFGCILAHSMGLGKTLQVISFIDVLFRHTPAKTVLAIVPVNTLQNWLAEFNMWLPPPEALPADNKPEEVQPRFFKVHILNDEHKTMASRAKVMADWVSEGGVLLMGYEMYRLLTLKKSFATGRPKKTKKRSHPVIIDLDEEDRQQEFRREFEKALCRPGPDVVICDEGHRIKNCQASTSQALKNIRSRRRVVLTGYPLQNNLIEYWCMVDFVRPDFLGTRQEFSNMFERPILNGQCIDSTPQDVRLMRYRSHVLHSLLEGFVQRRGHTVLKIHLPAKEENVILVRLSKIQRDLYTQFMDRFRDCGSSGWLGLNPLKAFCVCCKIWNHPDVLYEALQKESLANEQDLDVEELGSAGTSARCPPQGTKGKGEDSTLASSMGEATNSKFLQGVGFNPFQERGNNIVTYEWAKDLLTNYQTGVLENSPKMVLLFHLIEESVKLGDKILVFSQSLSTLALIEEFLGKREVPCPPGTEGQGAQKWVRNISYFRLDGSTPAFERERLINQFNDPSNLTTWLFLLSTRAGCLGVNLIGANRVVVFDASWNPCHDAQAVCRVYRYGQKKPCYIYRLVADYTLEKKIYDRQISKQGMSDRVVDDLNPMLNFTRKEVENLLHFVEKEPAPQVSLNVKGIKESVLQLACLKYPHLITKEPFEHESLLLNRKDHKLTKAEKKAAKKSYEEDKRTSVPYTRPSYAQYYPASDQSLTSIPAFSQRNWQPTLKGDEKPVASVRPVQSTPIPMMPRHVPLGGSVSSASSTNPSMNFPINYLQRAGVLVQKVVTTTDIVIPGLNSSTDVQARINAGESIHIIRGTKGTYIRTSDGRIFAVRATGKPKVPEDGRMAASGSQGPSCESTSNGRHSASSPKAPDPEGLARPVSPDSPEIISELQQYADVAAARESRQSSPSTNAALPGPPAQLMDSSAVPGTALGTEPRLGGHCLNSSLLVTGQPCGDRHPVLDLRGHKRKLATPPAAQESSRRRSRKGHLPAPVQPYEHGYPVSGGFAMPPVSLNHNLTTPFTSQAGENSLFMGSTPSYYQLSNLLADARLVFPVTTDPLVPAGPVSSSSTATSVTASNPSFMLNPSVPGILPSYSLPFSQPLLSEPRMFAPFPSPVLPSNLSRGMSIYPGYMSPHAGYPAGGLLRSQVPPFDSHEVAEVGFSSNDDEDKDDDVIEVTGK
Sequence of UniProt Q8WXA3 (Q8WXA3 whole entry, looked up): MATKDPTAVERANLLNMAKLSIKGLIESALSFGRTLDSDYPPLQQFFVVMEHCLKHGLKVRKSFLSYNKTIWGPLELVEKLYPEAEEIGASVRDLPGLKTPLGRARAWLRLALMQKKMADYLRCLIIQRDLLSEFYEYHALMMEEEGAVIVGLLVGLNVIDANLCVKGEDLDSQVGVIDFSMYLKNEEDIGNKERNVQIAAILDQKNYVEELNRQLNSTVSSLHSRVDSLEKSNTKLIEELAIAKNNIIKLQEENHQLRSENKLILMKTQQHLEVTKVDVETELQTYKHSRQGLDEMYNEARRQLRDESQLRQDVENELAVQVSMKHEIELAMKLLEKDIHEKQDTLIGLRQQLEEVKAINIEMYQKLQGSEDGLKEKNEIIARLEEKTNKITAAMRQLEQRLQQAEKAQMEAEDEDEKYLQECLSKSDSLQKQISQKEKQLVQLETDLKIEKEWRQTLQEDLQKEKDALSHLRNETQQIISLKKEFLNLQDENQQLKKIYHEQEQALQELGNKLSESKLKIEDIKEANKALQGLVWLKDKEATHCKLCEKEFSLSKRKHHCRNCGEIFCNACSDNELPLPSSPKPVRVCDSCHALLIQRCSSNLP
Sequence of UniProt Q8NC42 (Q8NC42 whole entry, looked up): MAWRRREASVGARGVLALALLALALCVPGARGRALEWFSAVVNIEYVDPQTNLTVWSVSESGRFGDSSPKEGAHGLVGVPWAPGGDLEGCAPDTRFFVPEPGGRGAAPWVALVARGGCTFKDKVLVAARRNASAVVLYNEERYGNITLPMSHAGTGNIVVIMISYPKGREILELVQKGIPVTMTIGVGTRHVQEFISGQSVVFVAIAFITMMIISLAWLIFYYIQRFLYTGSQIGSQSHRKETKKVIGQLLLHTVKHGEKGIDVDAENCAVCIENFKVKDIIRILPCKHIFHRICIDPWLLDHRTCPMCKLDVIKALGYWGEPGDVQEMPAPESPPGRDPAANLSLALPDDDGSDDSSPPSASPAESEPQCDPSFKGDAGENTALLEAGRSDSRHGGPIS
Sequence of UniProt O75446 (O75446 whole entry, looked up): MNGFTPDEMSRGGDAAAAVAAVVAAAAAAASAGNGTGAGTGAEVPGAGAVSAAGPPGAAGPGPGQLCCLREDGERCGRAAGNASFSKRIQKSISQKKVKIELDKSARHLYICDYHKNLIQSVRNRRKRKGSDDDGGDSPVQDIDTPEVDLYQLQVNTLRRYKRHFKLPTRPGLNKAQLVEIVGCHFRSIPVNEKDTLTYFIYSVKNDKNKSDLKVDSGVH
Sequence of UniProt Q9BUV8 (Q9BUV8 whole entry, looked up): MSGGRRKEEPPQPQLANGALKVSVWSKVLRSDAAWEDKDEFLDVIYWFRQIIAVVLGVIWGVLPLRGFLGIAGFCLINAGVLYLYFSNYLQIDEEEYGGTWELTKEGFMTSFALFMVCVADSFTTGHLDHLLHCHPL
Sequence of UniProt Q86X10 (Q86X10 whole entry, looked up): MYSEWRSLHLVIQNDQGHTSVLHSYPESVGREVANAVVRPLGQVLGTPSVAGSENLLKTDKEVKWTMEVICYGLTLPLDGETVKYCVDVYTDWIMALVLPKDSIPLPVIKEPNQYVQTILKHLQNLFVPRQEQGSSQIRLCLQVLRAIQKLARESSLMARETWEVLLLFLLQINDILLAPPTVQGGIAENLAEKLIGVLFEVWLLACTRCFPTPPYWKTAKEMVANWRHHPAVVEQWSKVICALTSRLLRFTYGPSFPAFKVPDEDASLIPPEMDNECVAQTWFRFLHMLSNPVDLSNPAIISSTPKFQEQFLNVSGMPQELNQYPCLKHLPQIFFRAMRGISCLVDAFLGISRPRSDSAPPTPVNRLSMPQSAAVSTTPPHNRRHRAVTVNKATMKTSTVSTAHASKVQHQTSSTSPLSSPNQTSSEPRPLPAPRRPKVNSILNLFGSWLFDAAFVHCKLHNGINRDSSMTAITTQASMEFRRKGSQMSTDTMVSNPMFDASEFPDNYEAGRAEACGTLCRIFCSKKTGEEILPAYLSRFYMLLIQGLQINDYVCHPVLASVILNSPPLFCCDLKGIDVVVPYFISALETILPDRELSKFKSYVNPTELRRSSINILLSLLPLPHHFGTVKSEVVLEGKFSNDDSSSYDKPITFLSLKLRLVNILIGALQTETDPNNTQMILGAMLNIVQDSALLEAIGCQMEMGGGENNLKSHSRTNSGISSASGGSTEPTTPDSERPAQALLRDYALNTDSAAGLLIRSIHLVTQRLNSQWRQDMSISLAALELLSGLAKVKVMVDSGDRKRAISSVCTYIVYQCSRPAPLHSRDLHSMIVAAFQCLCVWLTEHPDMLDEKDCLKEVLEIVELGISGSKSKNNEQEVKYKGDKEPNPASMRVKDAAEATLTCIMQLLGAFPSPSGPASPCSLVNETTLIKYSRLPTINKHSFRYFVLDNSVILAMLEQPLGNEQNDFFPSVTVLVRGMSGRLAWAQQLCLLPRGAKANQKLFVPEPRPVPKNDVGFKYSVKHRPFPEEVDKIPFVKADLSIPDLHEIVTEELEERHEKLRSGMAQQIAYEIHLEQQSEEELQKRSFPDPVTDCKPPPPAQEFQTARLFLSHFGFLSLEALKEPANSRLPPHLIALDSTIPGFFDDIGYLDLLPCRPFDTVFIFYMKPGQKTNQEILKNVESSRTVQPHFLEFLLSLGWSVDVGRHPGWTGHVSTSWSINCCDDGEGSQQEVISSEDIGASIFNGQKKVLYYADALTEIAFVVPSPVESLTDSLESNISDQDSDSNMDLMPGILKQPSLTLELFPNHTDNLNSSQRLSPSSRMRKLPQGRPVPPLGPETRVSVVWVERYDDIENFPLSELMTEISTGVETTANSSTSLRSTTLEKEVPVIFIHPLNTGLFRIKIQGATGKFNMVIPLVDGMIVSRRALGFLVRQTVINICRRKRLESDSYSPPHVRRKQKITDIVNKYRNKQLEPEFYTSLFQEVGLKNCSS
Sequence of UniProt Q9Y225 (Q9Y225 whole entry, looked up): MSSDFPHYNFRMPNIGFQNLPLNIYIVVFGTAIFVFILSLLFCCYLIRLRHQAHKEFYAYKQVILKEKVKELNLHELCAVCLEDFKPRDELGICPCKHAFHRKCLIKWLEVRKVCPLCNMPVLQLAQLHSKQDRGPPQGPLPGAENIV
Sequence of UniProt Q16576 (Q16576 whole entry, looked up): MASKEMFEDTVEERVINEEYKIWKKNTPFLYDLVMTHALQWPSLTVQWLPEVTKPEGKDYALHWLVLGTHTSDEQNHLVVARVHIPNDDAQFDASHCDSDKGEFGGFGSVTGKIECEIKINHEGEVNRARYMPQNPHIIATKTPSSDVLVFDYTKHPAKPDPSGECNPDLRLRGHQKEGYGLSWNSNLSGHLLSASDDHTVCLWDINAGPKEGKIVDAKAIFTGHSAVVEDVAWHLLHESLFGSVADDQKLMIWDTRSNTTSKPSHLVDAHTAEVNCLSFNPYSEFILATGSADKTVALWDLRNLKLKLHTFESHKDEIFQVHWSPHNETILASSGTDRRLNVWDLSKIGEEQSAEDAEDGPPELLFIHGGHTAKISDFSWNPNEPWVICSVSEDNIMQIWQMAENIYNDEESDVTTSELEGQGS
Sequence of UniProt Q9Y6D0 (Q9Y6D0 whole entry, looked up): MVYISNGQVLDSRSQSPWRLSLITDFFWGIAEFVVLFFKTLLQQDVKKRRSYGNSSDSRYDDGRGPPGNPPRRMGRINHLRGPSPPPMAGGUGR

RXRB isoform 3 (UniProt P28702): the log2 fold change with alvocidib was 0.008; in assay [1] it was 0.126; with defactinib, 0.05; in [2], -0.003; in the assay with encorafenib it was 0.066; in assay [3], -0.042. For the same target, the log2 fold change with alisertib was -0.044; in [4], 0.073; in the assay with gefitinib, 0.047.
In the case of RAD54L (UniProt Q92698), the log2 fold change in the assay with alvocidib is -0.673; with Tubastatin A, 0; in assay [1], 0.013; in assay [2], -0.132; in the assay with alisertib, -0.022; in assay [4], -0.041. In addition, in the assay with gefitinib, the log2 fold change was 0.
In the case of RNASEH2B, A0A1B0GUE7, the log2 fold change in the assay with alisertib is 0.04; in assay [4], 0.039; in the assay with gefitinib it was -0.028.
RBBP7 (UniProt Q16576): the log2 fold change was -0.005 in the assay with Tubastatin A; 0.006 in [1]; -0.018 with defactinib; -0.125 in [2]; 0.032 in the assay with encorafenib; -0.021 in assay [3]. For the same target, the results for the log2 fold change (in the assay with alisertib; in assay [4]; with gefitinib) were 0.014, -0.003 and 0.006, respectively.
With RNF24 isoform 2 (UniProt Q9Y225), the log2 fold change with alvocidib was 0.079; in assay [1], 0.003; with alisertib it was -0.113; with gefitinib it was -0.108.
In the case of RETREG2 (UniProt Q8NC44), the log2 fold change was -0.069 in the assay with alvocidib; -0.025 with Tubastatin A; 0 in assay [1]; -0.12 in the assay with defactinib; -0.002 in the assay with encorafenib; -0.096 in assay [3]. Moreover, the values for the log2 fold change (in the assay with alisertib; in assay [4]; with gefitinib) were -0.029, -0.007 and -0.058, respectively.
For RAB5IF isoform 5 (UniProt Q9BUV8), the log2 fold change is 0.249 with alvocidib; 0 in assay [1]; -0.032 with defactinib; -0.011 in assay [2]; 0.04 with encorafenib; -0.125 in assay [3]. Moreover, the log2 fold change with alisertib is 0.15; in [4], -0.011; with gefitinib it was 0.131.
As to SEMA4G isoform 2 (UniProt Q9NTN9), the log2 fold change with alvocidib is -0.116; in assay [1], 0.122; with defactinib, -0.047; in [2], 0.143; with encorafenib, -0.193; in assay [3], 0.215.
For the target S100A6 (UniProt P06703), the log2 fold change with alvocidib was 0.084; in the assay with Tubastatin A, -0.044; in assay [1] it was 0.018; with defactinib, -0.017; in [2], -0.126; in the assay with encorafenib, -0.173. Moreover, the figures for the log2 fold change in assay [3] and in assay [4] were 0.023 and -0.038, respectively.
Consider RHBDD1 (UniProt Q8TEB9), for which the log2 fold change with alvocidib is -0.018; with defactinib, 0.024; with encorafenib, 0.063; in assay [3], 0.054; in [4] it was 0.02.
Regarding RYR1 (UniProt P21817), the log2 fold change with alvocidib was 0.015; with Tubastatin A, 0.097; in assay [1] it was 0.064; in assay [2], 0.16; with encorafenib, -0.024; in [3], -0.087. Further, the log2 fold change in assay [4] was 0.02.
Regarding RBM45 (UniProt Q8IUH3), the log2 fold change was 0.013 with alvocidib, -0.136 in the assay with alisertib, 0.055 in [4] and -0.03 in the assay with gefitinib.
With RALGAPB isoform 3 (UniProt Q86X10), the log2 fold change was 0.161 with alvocidib, 0.064 in assay [2], 0.073 with encorafenib and 0.107 in assay [3].
As for QSER1, A0A3B3IRW6, the log2 fold change was -0.122 in the assay with Tubastatin A; 0.014 in assay [1]; 0.019 with defactinib; -0.035 in [2]; 0.059 in the assay with encorafenib; 0.183 in assay [3]. For the same target, the log2 fold change with alisertib was 0.025; in assay [4], -0.004; with gefitinib it was -0.021.
With SAP30 (UniProt O75446), the log2 fold change in the assay with alvocidib is -0.022; with defactinib, -0.028; in assay [2], 0.089; with encorafenib, -0.007; in [3], 0.053; in the assay with alisertib, 0.044. The log2 fold change in assay [4] is 0.087; in the assay with gefitinib, -0.285.
RFNG (UniProt Q9Y644): the log2 fold change with alisertib was -0.003; with gefitinib, 0.424.
RAD54L2 (UniProt Q9Y4B4): the log2 fold change was 0.007 with alvocidib; -0.065 in [1]; -0.013 with defactinib; 0.093 in assay [2]; 0.102 in the assay with encorafenib; 0.153 in assay [3]. In addition, the log2 fold change with alisertib is 0.141; in [4] it was -0.088; in the assay with gefitinib it was 0.045.
Regarding RUFY2 isoform 1 (UniProt Q8WXA3), the log2 fold change with alvocidib was 0.01; with Tubastatin A, 0.074; in the assay with defactinib, 0.066; with encorafenib it was 0.13; in [3], -0.031; in the assay with alisertib, 0.003. In the assay with gefitinib, the log2 fold change was 0.053.
Turning to RNF149 (UniProt Q8NC42), the log2 fold change was -0.038 in the assay with alvocidib; -0.047 with Tubastatin A; 0.02 in [1]; 0.028 with defactinib; 0.004 in assay [2]; -0.483 (active) with alisertib. In addition, the log2 fold change in [4] is -0.059; in the assay with gefitinib, -0.075.
As for SELENOK (UniProt Q9Y6D0), the log2 fold change with alvocidib was -0.169; with defactinib it was 0.123; in assay [2] it was -0.001; with alisertib it was -0.018; in [4], -0.025; with gefitinib, 0.006.
